Among the data in PubChem BioAssay are composite z-score and z-score values, retold here.

Where “and” joins values, the source holds several entries; their conditions need not be identical. Identical values can stand only once. Calls of active or inactive are those of the source. Unless noted, how the calls were made is not given here.

Assay [1] can be described thus: compounds binding Alexa647 anti-His antibody – biochemical, small-molecule microarray, 635 nm fluorescence, artefact control for SMM control protein annotation, primary screen (AID 1128).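 Further: score merges feature fluorescence with signal-to-noise for each printed compound spot.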 Conditions: higher = more signal.
The test system of assay [2] is Human papillomavirus type 1a E7 protein (residues 1-88). Put plainly: HPV1a E7 small-molecule binders, primary screen, biochemical, small-molecule microarray, residues 1-88, 635 nm (AID 1129). Conditions: small-molecule microarray binding, fluorescence 635 nm; higher = more signal.
In assay [3] the target is Focal adhesion kinase 1 (Homo sapiens) (UniProt Q05397). Put plainly: PTK2 protein binding on printed compound slides – biochemical, small-molecule microarray, 635/667 nm fluorescence, BSA, DTT, primary screen (AID 1130).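 Further: composite of spot emission at 667 nm and signal to noise over triplicate slides.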 Conditions: 635 nm fluorescence, higher = more signal.
Assay [4] relates to Fibrinogen (Alexa647-labelled). Put plainly: Alexa647-fibrinogen binding to printed small molecules – biochemical, small-molecule microarray, 635/667 nm fluorescence, artefact control for SMM control-protein annotation, profiling panel (AID 1131).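 Further: z-score merges 667 nm fluorescence with per-spot signal-to-noise over triplicate slides.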 Conditions: fibrinogen-A647 binding fluorescence, higher = more signal.
The target of assay [5] is Follistatin (Homo sapiens) (UniProt P19883). Description: FST protein binding to printed compounds – biochemical, small-molecule microarray, 635/667 nm fluorescence, primary screen (AID 1132). Conditions: 635 nm fluorescence, higher = more signal.
In assay [6] the target is Fibroblast growth factor 2 (Homo sapiens) (UniProt P09038). Put plainly: basic fibroblast growth factor binding to printed compounds – biochemical, small-molecule microarray, 635/667 nm fluorescence, primary screen (AID 1133). Conditions: FGF2, fluorescence 635/667, higher = more signal.
Assay [7] in a line: JC-1 mitochondrial potential readout, lung cancer cells – cell-based, A549, JC-1 fluorescence, basal, 24 h, 100 nL, profiling panel (AID 1138).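 Further: A549 lung adenocarcinoma cells under basal conditions with no added stimulus; test concentration not given here.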 The conditions noted are these: higher = more signal.
In assay [8] the test system is Lefty1. Description: Lefty1 protein binding to printed compounds – biochemical, small-molecule microarray, 635/667 nm fluorescence, primary screen (AID 1139). Conditions: fluorescence 635/667, higher = more signal.
Assay [9] relates to wheat germ agglutinin (Triticum aestivum), Alexa647-labelled. Put plainly: Alexa647-WGA lectin binding to printed small molecules – biochemical, small-molecule microarray, 635/667 nm fluorescence, artefact control for SMM control-protein annotation, profiling panel (AID 1140).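 Further: score merges 667 nm feature emission with signal to noise over triplicate slides.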 Conditions: WGA-A647 binding, 635 nm fluorescence, higher = more signal.
Assay [10] deals with Luciferin 4-monooxygenase (Photinus pyralis) (UniProt P08659). Description: inhibition of purified Photinus pyralis luciferase – biochemical, luminescence, purified enzyme, 2006 set, primary screen (AID 1141).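 Further: cell-free assay with purified firefly luciferase at 100 ng per well in PBS; test concentration not given here.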 Conditions: purified firefly luciferase, SteadyGlo luminescence, 30 min; higher = more signal, called active from +8 up or from −8 down.
The subject of assay [11] is Wnt5a (protein binding on small-molecule microarray). Put plainly: small molecules binding Wnt5a protein – biophysical, small-molecule microarray, 635/667 nm fluorescence, primary screen (AID 1142).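 Further: fluorescence read at 667 nm with signal to noise per printed feature.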 The conditions noted are these: 635 nm fluorescence, higher = more signal.
The nature of assay [12]: ATP-based viability of Huh7 replicon cells – cell-based, CellTiter-Glo luminescence, basal, 48 h, cytotoxicity control for HCV replication inhibitor project, primary screen (AID 1143).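 Further: Huh7 hepatoma cells carrying a hepatitis C replication reporter with no stimulus; test concentration not given here.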 The conditions noted are these: higher = more signal, called active from +8 up or from −8 down. Background: A replicon is a self-replicating genome or part of one, used to study replication in cells.

A short description of assay [13]: Pseudomonas biofilm growth suppression – PAO1 strain, BacTiter-Glo luminescence, LB-PBS, primary screen (AID 1144). The conditions noted are these: P. aeruginosa PAO1 biofilm, 12 h, higher = more signal.
The nature of assay [14]: basal CRE-LacZ reporter activity in PC12 – cell-based, unstimulated, primary screen (AID 1145). The conditions noted are these: no forskolin, luminescence, 4.5 h, higher = more signal, called active from +8 up or from −8 down.
Assay [15] in a line: forskolin-driven CRE-LacZ activity in PC12 – cell-based, CRE-LacZ reporter, forskolin-stimulated, primary screen (AID 1146).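 Further: PC12 cells with 6xCRE LacZ reporter stimulated by forskolin 10 µM; beta-galactosidase reporter signal reflecting CREB driven transcription.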 Conditions: luminescence, 4.5 h, higher = more signal, called active from +8 up or from −8 down.
The target of assay [16] is Streptavidin (Streptomyces avidinii) (UniProt P22629). Description: compounds binding control protein streptavidin – biophysical, small-molecule microarray, 635/667 nm fluorescence, artefact control for SMM compound annotation, primary screen (AID 1147).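 Further: signal reflects streptavidin binding to arrayed compounds as a control protein.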 The conditions noted are these: higher = more signal.
The nature of assay [17]: probe aInhba binding on compound microarray – biochemical, small-molecule microarray, 635/667 nm fluorescence, primary screen (AID 1148).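 Further: score merges 667nm spot fluorescence with signal-to-noise for antibody binding to printed compounds.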 Conditions: higher = more signal.
The target of assay [18] is Torsin-1A (Homo sapiens) (UniProt O14656). Description: TOR1A wild-type binding on microarray – cell lysate, small-molecule microarray, lysate, 635/667 nm, primary screen (AID 1149). Conditions: COS7 hTOR1A-WT lysate, 635 nm fluorescence, higher = more signal.
For assay [19] the target is unchanged. Put plainly: torsin A mutant lysate binding on microarrays – cell lysate, small-molecule microarray, COS7 lysate, 635/667 nm fluorescence, primary screen (AID 1150).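 Further: score pools 667 nm emission and signal to noise measuring lysate protein binding.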 Conditions: COS7 hTOR1A mutant lysate, 635 nm fluorescence, higher = more signal.
Assay [20] has as its system Sonic hedgehog protein (Shh). Put plainly: Sonic hedgehog microarray binding compounds – biochemical, small-molecule microarray, 635/667 nm fluorescence, primary screen (AID 1151).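 Further: Shh protein binding to compounds spotted on small-molecule microarray slides; score combines spot fluorescence intensity with signal-to-noise across triplicate slides.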 The conditions noted are these: 635 nm fluorescence, higher = more signal.

Chain of Fibroblast growth factor 2 (Homo sapiens) (P09038 whole entry, looked up): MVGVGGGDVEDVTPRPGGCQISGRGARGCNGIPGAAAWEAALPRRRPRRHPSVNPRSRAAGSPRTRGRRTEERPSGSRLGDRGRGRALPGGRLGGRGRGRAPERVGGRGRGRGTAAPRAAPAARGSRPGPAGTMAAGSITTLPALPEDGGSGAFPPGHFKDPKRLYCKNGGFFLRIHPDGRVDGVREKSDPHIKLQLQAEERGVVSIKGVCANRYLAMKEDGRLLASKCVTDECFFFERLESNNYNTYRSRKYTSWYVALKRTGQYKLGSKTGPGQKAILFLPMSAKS
Chain of Streptavidin (Streptomyces avidinii) (P22629 whole entry, looked up): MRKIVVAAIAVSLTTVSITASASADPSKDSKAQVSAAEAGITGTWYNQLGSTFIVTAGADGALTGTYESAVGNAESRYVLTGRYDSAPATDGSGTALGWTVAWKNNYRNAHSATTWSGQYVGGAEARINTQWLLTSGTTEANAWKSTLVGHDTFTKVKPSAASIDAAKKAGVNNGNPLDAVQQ
Chain of Follistatin (Homo sapiens) (P19883 whole entry, looked up): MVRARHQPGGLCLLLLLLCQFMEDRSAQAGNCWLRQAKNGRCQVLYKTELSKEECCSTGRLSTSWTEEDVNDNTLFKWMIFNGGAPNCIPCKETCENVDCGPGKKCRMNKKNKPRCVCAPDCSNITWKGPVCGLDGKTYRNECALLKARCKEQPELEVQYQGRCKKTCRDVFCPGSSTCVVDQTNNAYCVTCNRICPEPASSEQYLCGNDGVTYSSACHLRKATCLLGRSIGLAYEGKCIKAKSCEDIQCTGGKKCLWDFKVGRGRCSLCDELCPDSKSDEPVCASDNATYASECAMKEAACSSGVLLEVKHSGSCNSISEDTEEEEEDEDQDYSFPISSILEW
Chain of Torsin-1A (Homo sapiens) (O14656 whole entry, looked up): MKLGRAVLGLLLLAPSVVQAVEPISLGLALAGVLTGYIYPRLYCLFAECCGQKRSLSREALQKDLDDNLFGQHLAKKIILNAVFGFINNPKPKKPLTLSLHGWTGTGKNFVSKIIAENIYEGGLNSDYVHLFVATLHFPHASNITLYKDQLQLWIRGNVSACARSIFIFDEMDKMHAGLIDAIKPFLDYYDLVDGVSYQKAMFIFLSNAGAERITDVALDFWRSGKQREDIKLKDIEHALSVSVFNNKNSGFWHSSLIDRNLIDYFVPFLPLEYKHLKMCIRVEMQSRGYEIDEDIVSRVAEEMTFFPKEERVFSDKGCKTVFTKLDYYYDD
Chain of Luciferin 4-monooxygenase (Photinus pyralis) (P08659 whole entry, looked up): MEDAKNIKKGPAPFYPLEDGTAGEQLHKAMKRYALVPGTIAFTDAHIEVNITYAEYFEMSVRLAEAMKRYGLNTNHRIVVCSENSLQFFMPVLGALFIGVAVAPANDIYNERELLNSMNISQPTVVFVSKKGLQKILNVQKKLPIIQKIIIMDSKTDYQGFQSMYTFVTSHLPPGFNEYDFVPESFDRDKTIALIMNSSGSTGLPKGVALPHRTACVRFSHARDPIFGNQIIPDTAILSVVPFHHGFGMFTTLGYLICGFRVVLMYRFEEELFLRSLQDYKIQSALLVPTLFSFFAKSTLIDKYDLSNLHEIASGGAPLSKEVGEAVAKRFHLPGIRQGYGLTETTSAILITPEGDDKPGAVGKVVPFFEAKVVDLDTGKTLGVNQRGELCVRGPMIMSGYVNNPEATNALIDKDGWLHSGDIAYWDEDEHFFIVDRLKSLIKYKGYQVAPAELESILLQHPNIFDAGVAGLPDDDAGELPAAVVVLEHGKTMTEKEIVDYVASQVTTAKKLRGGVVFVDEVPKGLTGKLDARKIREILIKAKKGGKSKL
Chain of Focal adhesion kinase 1 (Homo sapiens) (Q05397 whole entry, looked up): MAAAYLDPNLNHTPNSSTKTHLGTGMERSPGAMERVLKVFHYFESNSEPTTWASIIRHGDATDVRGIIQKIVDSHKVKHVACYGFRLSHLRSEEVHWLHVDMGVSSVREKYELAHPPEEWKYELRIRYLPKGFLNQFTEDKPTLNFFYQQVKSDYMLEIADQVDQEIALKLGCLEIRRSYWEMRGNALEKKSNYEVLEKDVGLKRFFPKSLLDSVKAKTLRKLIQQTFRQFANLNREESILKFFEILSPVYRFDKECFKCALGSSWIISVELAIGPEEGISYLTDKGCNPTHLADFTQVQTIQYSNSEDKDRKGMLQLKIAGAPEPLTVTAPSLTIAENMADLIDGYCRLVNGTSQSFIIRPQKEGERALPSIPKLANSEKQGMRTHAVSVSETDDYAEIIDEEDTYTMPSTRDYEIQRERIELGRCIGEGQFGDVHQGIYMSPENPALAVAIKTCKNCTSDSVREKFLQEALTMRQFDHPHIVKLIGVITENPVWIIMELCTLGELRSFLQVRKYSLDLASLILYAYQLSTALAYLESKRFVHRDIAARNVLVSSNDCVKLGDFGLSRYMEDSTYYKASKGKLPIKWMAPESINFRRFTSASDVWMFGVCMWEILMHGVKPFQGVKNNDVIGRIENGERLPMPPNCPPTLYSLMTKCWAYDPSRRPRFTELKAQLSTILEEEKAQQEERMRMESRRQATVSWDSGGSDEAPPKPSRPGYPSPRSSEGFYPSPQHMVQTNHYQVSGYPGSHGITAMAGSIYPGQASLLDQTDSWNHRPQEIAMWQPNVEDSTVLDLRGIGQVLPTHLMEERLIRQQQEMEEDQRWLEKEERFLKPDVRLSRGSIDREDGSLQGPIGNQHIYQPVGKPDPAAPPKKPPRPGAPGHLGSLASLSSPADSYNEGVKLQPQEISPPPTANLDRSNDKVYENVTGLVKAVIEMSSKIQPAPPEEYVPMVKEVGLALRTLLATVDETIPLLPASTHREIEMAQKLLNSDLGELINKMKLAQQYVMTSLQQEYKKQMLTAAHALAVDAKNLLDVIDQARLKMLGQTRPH

For `CO[C@H]1COC(=O)CC=C[C@H](C)[C@H](OC)COC(=O)[C@@H](C)COC(=O)CC=C[C@@H]1C`, the composite z-score in [1] was 0.155 and -0.15; in assay [2], 0.151 and -0.833; in assay [3], 0.445 and -0.105; in assay [4], -0.77 and -1.28; in [5] it was 1.13 and 0.8; in assay [6] it was 0.651 and 0.402. The composite z-score in assay [8] was 0.914 and 0.398; in assay [9], -0.464 and -0.424; in assay [11], -0.051 and -0.105; in assay [16], -0.313 and 0.0956; in assay [17], -0.195 and -0.224; in assay [18] it was 0.636 and 0.802. For the same compound, the composite z-score in assay [19] is 0.269 and 1.17; in [20] it was 1.08 and 1.09. Further, the z-score in [7] was 0.597 and 1.4; in assay [10], -0.882 (inactive) and -1.16 (inactive); in [12], 1.08 (inactive) and -0.441 (inactive); in assay [13], -0.186 (inactive) and 0.0947 (inactive); in assay [14], -0.116 (inactive) and -1.19 (inactive); in [15], -0.689 (inactive) and -0.777 (inactive).
Turning to `C=C[C@H](C)[C@@H](O)c1ccc(OCCO)cc1`, the composite z-score is -0.419 and 0.713 in assay [1]; -1.38 and -0.449 in [2]; -0.996 and -0.139 in assay [3]; -1.48 and 0.462 in assay [4]; 0.42 and 0.345 in [5]; 0.036 and -0.488 in [6]. For the same compound, the composite z-score in assay [8] was -0.931 and 0.134; in [9], -0.449 and 0.106; in [11], -0.827 and -0.751; in assay [16] it was 0.129 and -0.772; in [17], -0.37 and -0.208; in assay [18] it was -1.96 and -1.8. For the same compound, the composite z-score in assay [19] was -2.09 and -1.25; in [20] it was 0.134 and 0.524. In addition, the z-score is -0.459 and 1.14 in assay [7]; -3.17 (inactive) and -4 (inactive) in assay [10]; -1.64 (inactive) and 0.216 (inactive) in assay [12]; 0.0711 (inactive) and -0.987 (inactive) in [13]; -0.883 (inactive) and 0.861 (inactive) in assay [14]; -0.783 (inactive) and -0.722 (inactive) in [15].
In the case of `CON(C)C(=O)c1nnc2c3ccccc3n(S(=O)(=O)c3ccc(C)cc3)c2n1`, the composite z-score in assay [1] is 0.397 and 0.647; in assay [2] it was 0.836 and 1.11; in assay [3], 0.323 and 0.0633; in assay [4], 0.88 and 0.578; in [5], 0.229 and 0.552; in [6] it was 0.43 and 1.31. Further, the composite z-score in [8] was 0.273 and 0.757; in assay [9] it was 0.184 and 0.328; in assay [11], 0.26 and 0.335; in assay [16], 1.31 and 1.67; in assay [17] it was 0.0543 and -0.0018; in [18], 0.201 and 1.19. For the same compound, the composite z-score in [19] is 0.492 and 1.11; in [20] it was 0.642 and 1.22. Further, the z-score in assay [7] is 0.551 and 0.105; in assay [10] it was -0.251 (inactive) and -0.0743 (inactive); in assay [12] it was 0.24 (inactive) and 0.0218 (inactive); in assay [13], 1.36 (inactive) and 0.0837 (inactive); in [14], 1.37 (inactive) and 1.28 (inactive); in assay [15], -0.0387 (inactive) and -0.484 (inactive).
`COC(=O)c1c2oc(c1C(=O)OC)C(=O)N[C@@H](Cc1ccccc1)Cn1cc(nn1)C1(CCCCC1)NC(=O)N[C@H](CO)CC2`: the composite z-score in [1] is 2.15 and -0.277; in assay [2], 1.09 and 0.558; in assay [3] it was 0.105 and 0.0367; in [4] it was 1.01 and 0.223; in assay [5] it was 1.38 and 0.484; in assay [6] it was 1.41 and 0.184. Also, the composite z-score was 0.956 and 0.506 in [8]; 0.462 and -0.0588 in assay [9]; 0.547 and 0.189 in assay [11]; 0.216 and 0.517 in [16]; 0.271 and -0.103 in assay [17]; 0.212 and 0.403 in assay [18]. Also, the composite z-score in [19] was -0.0506 and 0.489; in assay [20] it was 1.28 and 0.781. In addition, the z-score was 1.53 and 3.28 in [7]; -1.19 (inactive) and -0.739 (inactive) in assay [10]; -0.237 (inactive) and -0.109 (inactive) in assay [12]; -1.23 (inactive) and -0.509 (inactive) in [13]; 0.484 (inactive) and 3.25 (inactive) in assay [14]; -0.635 (inactive) and -0.0904 (inactive) in assay [15].
